According to publication PMC4336329 (PLoS ONE, 2015):
Screen size: about 310,000 compounds; about 14,000 (4.5%) showed an effect of 50% or more. The effect is printed as a negative number. The sample holds strong results, similar compounds and a random draw of the others, so the mix is not that of the screen.
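Note: peak tail current of the secondary pulse compared with the same well before compound.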

The compounds below were run against human ether-à-go-go-related gene (hERG) potassium channel (human, UniProt Q12809) (assay: primary screen, population patch clamp on CHO cells stably expressing hERG; higher = less effect of the substance).
human ether-à-go-go-related gene (hERG) potassium channel, sequence (Q12809 whole entry, looked up): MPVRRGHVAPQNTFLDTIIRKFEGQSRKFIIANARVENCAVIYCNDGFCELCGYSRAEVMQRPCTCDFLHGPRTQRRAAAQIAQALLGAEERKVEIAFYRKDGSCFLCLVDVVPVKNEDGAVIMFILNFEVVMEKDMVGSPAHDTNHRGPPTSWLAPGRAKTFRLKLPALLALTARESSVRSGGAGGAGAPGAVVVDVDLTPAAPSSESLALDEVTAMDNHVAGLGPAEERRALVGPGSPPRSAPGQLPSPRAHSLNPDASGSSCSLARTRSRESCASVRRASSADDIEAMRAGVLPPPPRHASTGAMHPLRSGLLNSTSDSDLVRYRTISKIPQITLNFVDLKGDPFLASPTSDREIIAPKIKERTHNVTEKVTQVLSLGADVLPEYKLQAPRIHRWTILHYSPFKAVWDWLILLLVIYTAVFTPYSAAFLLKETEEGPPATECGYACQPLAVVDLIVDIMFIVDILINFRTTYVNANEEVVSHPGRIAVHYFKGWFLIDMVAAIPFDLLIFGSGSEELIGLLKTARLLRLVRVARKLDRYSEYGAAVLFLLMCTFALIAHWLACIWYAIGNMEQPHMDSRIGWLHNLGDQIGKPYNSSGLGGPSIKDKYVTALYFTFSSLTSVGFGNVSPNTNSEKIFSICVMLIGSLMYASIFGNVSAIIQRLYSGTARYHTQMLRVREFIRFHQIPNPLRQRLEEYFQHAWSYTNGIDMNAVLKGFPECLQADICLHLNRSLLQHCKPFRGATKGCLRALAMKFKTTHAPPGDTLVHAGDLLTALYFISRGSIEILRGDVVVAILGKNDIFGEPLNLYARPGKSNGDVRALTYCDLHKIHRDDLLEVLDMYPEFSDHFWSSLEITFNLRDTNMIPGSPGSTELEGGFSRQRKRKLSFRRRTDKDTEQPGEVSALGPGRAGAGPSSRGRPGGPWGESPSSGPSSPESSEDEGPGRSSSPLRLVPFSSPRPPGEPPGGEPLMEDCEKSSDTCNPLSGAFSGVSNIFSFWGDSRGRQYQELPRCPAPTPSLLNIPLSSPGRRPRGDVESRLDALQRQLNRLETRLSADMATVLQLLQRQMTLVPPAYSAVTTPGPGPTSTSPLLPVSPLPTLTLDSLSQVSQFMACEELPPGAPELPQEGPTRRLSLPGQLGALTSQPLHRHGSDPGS
`Cc1ccc(-c2nn(-c3cccc(F)c3)cc2CN(Cc2nccn2C)C(C)C)o1` was tested, and the “hERG current change (%, negative = inhibition) at 10uM” value was -21.4%.
In the case of `O=C(COc1ccc(S(=O)(=O)N2CCOCC2)cc1)NCCc1ccccc1`, the “hERG current change (%, negative = inhibition) at 10uM” value is reported as -13.4%.
For `C/C(=N\NC(=O)C1CCCC1)c1ccc(Cl)c(Cl)c1`, the “hERG current change (%, negative = inhibition) at 10uM” value was 13.7%.
For `CC(Sc1ccc(Cl)cc1)C(=O)Nc1ccc(S(=O)(=O)N2CCOCC2)cc1` (stereo not shown), the “hERG current change (%, negative = inhibition) at 10uM” value was -22.7%.
With `CC(C)c1ccc2c(c1)C(N1CCN(C)CC1)Cc1cccnc1S2.O=C(O)/C=C\C(=O)O` (stereo not shown) the “hERG current change (%, negative = inhibition) at 10uM” value was -50.6%.
`COc1ccc(CCNC(=O)/C(=C/c2cccnc2)NC(=O)c2ccccc2)cc1OC` was tested, and the “hERG current change (%, negative = inhibition) at 10uM” value was -3.35%.
With `O=C(CN1CCC(n2nnc3ccccc32)CC1)NCc1cccs1` the “hERG current change (%, negative = inhibition) at 10uM” value was -60.2%.
`O=C(N/N=C/c1cn(-c2ccccc2)nc1-c1ccc(F)cc1)c1ccc(Br)o1` was tested, and the “hERG current change (%, negative = inhibition) at 10uM” value was 27.7%.
In the case of `CCCCN(C)C(=O)C1CCN(Cc2cccnc2)CC1`, the “hERG current change (%, negative = inhibition) at 10uM” value is reported as 9.71%.
In the case of `Cc1ccc(NC(=O)Cn2ccc([N+](=O)[O-])n2)cc1C`, the “hERG current change (%, negative = inhibition) at 10uM” value is reported as 14.2%.
In the case of `CCC(=O)c1ccc(OCC(=O)N2CCN(C(=O)c3ccccc3)CC2)cc1`, the “hERG current change (%, negative = inhibition) at 10uM” value is reported as -37.8%.
In the case of `O=C(Nc1ccccc1N1CCN(c2ccccc2)CC1)c1ccccc1F`, the “hERG current change (%, negative = inhibition) at 10uM” value is reported as 8.96%.
`CCS(=O)(=O)N1CCN(S(=O)(=O)c2ccc(F)cc2)CC1` was tested, and the “hERG current change (%, negative = inhibition) at 10uM” value was -18.4%.
In the case of `C/C(CC(=O)NCc1ccco1)=N\NC(=O)c1ccc(Cl)cc1Cl`, the “hERG current change (%, negative = inhibition) at 10uM” value is reported as 8.44%.
`CCOc1ccc(NC(=O)CN2CCN(CC(=O)Nc3cc(OC)cc(OC)c3)CC2)cc1` was tested, and the “hERG current change (%, negative = inhibition) at 10uM” value was -74.9%.
With `COc1ccc(NC(=O)c2cc3ccc(O)cc3o/c2=N\O)cc1` the “hERG current change (%, negative = inhibition) at 10uM” value was 2.99%.
In the case of `CC(C)NCCCCOc1ccc(Br)cc1Cl.O=C(O)C(=O)O`, the “hERG current change (%, negative = inhibition) at 10uM” value is reported as -64.6%.
`Cc1cc(N2CCN(c3ccccc3)CC2)n2ncnc2n1` was tested, and the “hERG current change (%, negative = inhibition) at 10uM” value was -31.2%.
`CCS(=O)(=O)c1nc(S(=O)(=O)c2ccc(C)cc2)c(NCCCN2CCCC2=O)s1` was tested, and the “hERG current change (%, negative = inhibition) at 10uM” value was -11.3%.
In the case of `CC(=O)Nc1ccc(S(=O)(=O)NCCC(=O)OCc2ccccc2F)cc1`, the “hERG current change (%, negative = inhibition) at 10uM” value is reported as -8.68%.
With `COc1ccc(N2CCN(CC(=O)c3c[nH]c4ccccc34)CC2)cc1` the “hERG current change (%, negative = inhibition) at 10uM” value was 8.09%.
For `C/C(=N\NC(=S)NC(C)C)c1ccc(C(C)(C)C)cc1`, the “hERG current change (%, negative = inhibition) at 10uM” value was 11.1%.
`c1ccc(Nc2nc(N3CCCC3)nc(N3CCCC3)n2)cc1` was tested, and the “hERG current change (%, negative = inhibition) at 10uM” value was 13.1%.
In the case of `CC(=O)NC1CC2CCCC(C1)N2S(=O)(=O)c1ccccc1` (stereo not shown), the “hERG current change (%, negative = inhibition) at 10uM” value is reported as 16.3%.
`COCCNS(=O)(=O)c1ccc(OCC(=O)N2CCc3ccccc3C2)c(Cl)c1` was tested, and the “hERG current change (%, negative = inhibition) at 10uM” value was -43.5%.
`COc1ccc(N2CCN(S(=O)(=O)c3c(C)nc4sccn4c3=O)CC2)cc1` was tested, and the “hERG current change (%, negative = inhibition) at 10uM” value was -9.86%.
In the case of `Cc1ccccc1OCC(=O)OCC(=O)Nc1ccc(N2CCOCC2)cc1`, the “hERG current change (%, negative = inhibition) at 10uM” value is reported as 9.51%.
In the case of `COc1ccc2nc(C)cc(NCc3ccc(F)cc3)c2c1`, the “hERG current change (%, negative = inhibition) at 10uM” value is reported as -61.6%.
With `NC(=O)CC(NC(=O)Cc1ccc(Cl)cc1)c1ccc(N2CCC(Cc3ccccc3)CC2)c([N+](=O)[O-])c1` (stereo not shown) the “hERG current change (%, negative = inhibition) at 10uM” value was 17.7%.
In the case of `C/C(=C\c1ccccc1)CN1CCC(C(=O)N2CCCCC2)CC1.O=C(O)C(=O)O`, the “hERG current change (%, negative = inhibition) at 10uM” value is reported as -47.5%.
In the case of `COc1ccc(-c2nc(-c3ccncc3)no2)cc1`, the “hERG current change (%, negative = inhibition) at 10uM” value is reported as 10.5%.
In the case of `Cl.Clc1c(OCCCn2ccnc2)ccc2ccccc12`, the “hERG current change (%, negative = inhibition) at 10uM” value is reported as -31.9%.
For `Clc1cccc(CN2CCc3c([nH]c4ccccc34)C2)c1Cl`, the “hERG current change (%, negative = inhibition) at 10uM” value was -8.21%.
In the case of `c1ccc(CSc2ccc3nnc(-c4ccccn4)n3n2)cc1`, the “hERG current change (%, negative = inhibition) at 10uM” value is reported as -69.5%.
For `c1ccc2c(c1)nc(NCc1ccc3c(c1)OCO3)n2CCN1CCOCC1`, the “hERG current change (%, negative = inhibition) at 10uM” value was -66.8%.
For `Cc1cc2c(ncn2C(C)C)c(N)c1C`, the “hERG current change (%, negative = inhibition) at 10uM” value was -9.87%.
With `CN1C(=O)C2ON(c3ccccc3)C(c3cccs3)C2C1=O` (stereo not shown) the “hERG current change (%, negative = inhibition) at 10uM” value was -13.6%.
With `O=C(COC(=O)c1cc([N+](=O)[O-])ccc1Cl)NC1CCCC1` the “hERG current change (%, negative = inhibition) at 10uM” value was -26.8%.
`S=c1[nH]nc(-c2cccs2)n1Cc1ccccc1` was tested, and the “hERG current change (%, negative = inhibition) at 10uM” value was 9%.
For `O=C(NCCC(=O)N1CCN(c2ccccc2O)CC1)c1ccc(Br)cc1`, the “hERG current change (%, negative = inhibition) at 10uM” value was -13.3%.
In the case of `COC(=O)c1ccccc1NC(=O)c1cccs1`, the “hERG current change (%, negative = inhibition) at 10uM” value is reported as 1.38%.
For `COc1cc(/C=C/c2[nH]c(=O)[nH]c(=O)c2[N+](=O)[O-])cc(OC)c1O`, the “hERG current change (%, negative = inhibition) at 10uM” value was 7.26%.
With `CCOC(=O)N1CCN(CC(O)COc2ccc(OC)cc2C(C)(C)C)CC1.Cl` (stereo not shown) the “hERG current change (%, negative = inhibition) at 10uM” value was -12%.
With `CN(C)S(=O)(=O)c1ccc(N2CCCC2)c(C(=O)NCc2ccccc2)c1` the “hERG current change (%, negative = inhibition) at 10uM” value was -10%.
`CC(C)CC1C(C#N)=C(N)SC(N)=C1C#N` was tested, and the “hERG current change (%, negative = inhibition) at 10uM” value was 15.9%.
In the case of `CCCCC(=O)Nc1c(O)c2ccccc2[nH]c1=O`, the “hERG current change (%, negative = inhibition) at 10uM” value is reported as -0.31%.
In the case of `Cc1ccc(Oc2nn[nH]n2)cc1`, the “hERG current change (%, negative = inhibition) at 10uM” value is reported as 0.395%.
`O=S(=O)(NCCN1CCCC1)c1ccc(Cl)cc1` was tested, and the “hERG current change (%, negative = inhibition) at 10uM” value was 10.3%.
For `COc1ccc(OC)c(-c2csc(NC(=O)C3c4ccccc4Oc4ccccc43)n2)c1`, the “hERG current change (%, negative = inhibition) at 10uM” value was -5.7%.
In the case of `CCCCC(=O)NC1(C(F)(F)F)C(=O)Nc2c1c(=O)n(C)c(=O)n2C` (stereo not shown), the “hERG current change (%, negative = inhibition) at 10uM” value is reported as -4.15%.
`Cc1ccc(F)cc1NC(=O)CN1CCN(Cc2ccccc2)CC1` was tested, and the “hERG current change (%, negative = inhibition) at 10uM” value was -63.2%.
With `O=C(NCCN1CCOCC1)c1csc2c1CCCCC2` the “hERG current change (%, negative = inhibition) at 10uM” value was 5.21%.
With `c1ccc(-c2[nH]ncc2CN2CCc3ccccc3C2)cc1` the “hERG current change (%, negative = inhibition) at 10uM” value was -2.39%.
For `CC1CCN(CCc2nc3cc(NC(=O)COc4ccccc4)ccc3n2C)CC1`, the “hERG current change (%, negative = inhibition) at 10uM” value was -68.4%.
In the case of `O=C(CSc1ncnc2scc(-c3ccccc3)c12)N1CCN(Cc2ccc3c(c2)OCO3)CC1`, the “hERG current change (%, negative = inhibition) at 10uM” value is reported as -35.7%.
In the case of `CSc1sc(C(=O)N(C)C)cc1S(=O)(=O)C(C)C`, the “hERG current change (%, negative = inhibition) at 10uM” value is reported as 1.94%.
With `C=CCn1c(SCC(=O)Nc2ccc(F)cc2F)nnc1-c1cnccn1` the “hERG current change (%, negative = inhibition) at 10uM” value was -58.8%.
In the case of `CCOC(=O)c1cnc2ccccc2c1NCCc1ccc(OC)c(OC)c1`, the “hERG current change (%, negative = inhibition) at 10uM” value is reported as -78.2%.
With `CCN1CCN(c2ccc(S(=O)(=O)N3CCOCC3)cc2NC(=O)c2ccc(C(F)(F)F)cc2)CC1` the “hERG current change (%, negative = inhibition) at 10uM” value was -44.2%.
For `O=C(CSc1ncn(-c2ccccc2)n1)c1cccs1`, the “hERG current change (%, negative = inhibition) at 10uM” value was -3.5%.
With `CN(Cc1ccc2ccccc2c1)C(=O)c1ccc(C(F)(F)F)cc1` the “hERG current change (%, negative = inhibition) at 10uM” value was 26.1%.
